Data: PubChem BioAssay (Tox21)
Inconclusive results are not listed. Active and inactive are the calls of the source. Unless noted, calls follow the shape of the dose curve; as a rule, active = well fitted curve in the direction sought with a large enough effect in the repeat runs; inconclusive = weak or mixed curves; inactive = no such curve, though single readings can be large; an effect the other way counts as inactive or inconclusive.

How the values were obtained:
[1] = A CellTox Green Cytotoxicity Assay to monitor cytotoxicity in HEK293 cells - 32 hour (AID 1224881); also: nearly all actives have a fitted effect of over 40% in size; also: potency is read from the fitted curve at half-maximal effect
How it was run: (§1)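 Homogeneous no-lysis format: HEK293 cell suspension mixed with CellTox Green reagent, seeded, incubated 5 h at 37 C/5% CO2, then dosed by pintool with compound in DMSO.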

[2] = A CellTox Green Cytotoxicity Assay to monitor cytotoxicity in HepG2 cells - 0 hour (AID 1224882); also: nearly all actives have a fitted effect of over 35% in size
How it was run: (§2)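 Fluorescent DNA-binding dye, 600 HepG2 cells/well, 5 h preincubation then compound in DMSO; same plates read at 0–40 h, 37 C.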

[3] = A CellTox Green Cytotoxicity Assay to monitor cytotoxicity in HepG2 cells - 32 hour (AID 1224883); also: nearly all actives have a fitted effect of over 50% in size; also: potency is read from the fitted curve at half-maximal effect
How it was run: as §2

[4] = A CellTox Green Cytotoxicity Assay to monitor cytotoxicity in HEK293 cells - 8 hour (AID 1224884); also: nearly all actives have a fitted effect of over 35% in size; also: potency is read from the fitted curve at half-maximal effect
How it was run: as §1

[5] = qHTS RealTime-Glo MT Cell Viability Assay in HepG2 cells - 16 hour (AID 1224885); also: nearly all actives have a fitted effect of over 50% in size
How it was run: (§3)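 Cell number in HepG2 cultures estimated from NanoLuc luminescence generated by metabolic reduction of a prosubstrate by living cells. The homogeneous, nonlytic format allowed repeated reads at 0, 8, 16, 24, 32 and 40 h of compound exposure.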

[6] = qHTS RealTime-Glo MT Cell Viability Assay in HEK293 cells - 24 hour (AID 1224886); also: nearly all actives have a fitted effect of over 50% in size; also: potency is read from the fitted curve at half-maximal effect
How it was run: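 Homogeneous bioluminescent viability format in HEK293 cells (600 cells/well). Following 5 h at 37 C/5% CO2, 23 nL compound was pintooled; the signal was measured repeatedly during 40 h incubation.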

[7] = qHTS RealTime-Glo MT Cell Viability Assay in HEK293 cells - 8 hour (AID 1224887); also: nearly all actives have a fitted effect of over 50% in size; also: potency is read from the fitted curve at half-maximal effect
How it was run: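 Measured as luminescence from the same continuously cultured HEK293 wells at successive time points (0, 8, 16, 24, 32, 40 h) after compound addition. Reagent present from seeding; dosing at 5 h; incubation 37 C.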

[8] = qHTS RealTime-Glo MT Cell Viability Assay in HepG2 cells - 0 hour (AID 1224889); also: nearly all actives have a fitted effect of over 50% in size; also: potency is read from the fitted curve at half-maximal effect
How it was run: as §3

[9] = A CellTox Green Cytotoxicity Assay to monitor cytotoxicity in HepG2 cells - 8 hour (AID 1224890); also: nearly all actives have a fitted effect of over 45% in size; also: potency is read from the fitted curve at half-maximal effect
How it was run: as §2

[10] = qHTS assay to identify small molecule antagonists of the estrogen receptor alpha (ER-alpha) signaling pathway using the BG1 cell line in the presence of 0.1 nM 17-beta-estradiol - cell viability counter screen (AID 1259241); also: nearly all actives have a fitted effect of over 40% in size; also: potency is read from the fitted curve at half-maximal effect
How it was run: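 Measures cytotoxicity alongside the ER-alpha antagonist readout: VM7Luc4E2 cells, charcoal-stripped serum, 0.1 nM 17beta-estradiol final, 22 hr compound incubation at 37C, CellTiter-Fluor fluorescence.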

[11] = qHTS assay to identify small molecule antagonists of the androgen receptor (AR) signaling pathway using the MDA cell line in the presence of 0.5 nM R1881 - cell viability counter screen (AID 1259242); also: nearly all actives have a fitted effect of over 45% in size; also: potency is read from the fitted curve at half-maximal effect
How it was run: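 Human breast carcinoma MDA-kb2 cells, cultured without CO2, receive compounds alongside 0.5 nM (final) R1881 agonist. After 16 hr at 37C, viability is taken as live-cell protease signal.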

[12] = molecular target: Androgen receptor (Homo sapiens) (UniProt P10275); assay: qHTS assay to identify small molecule antagonists of the androgen receptor (AR) signaling pathway using the MDA cell line in the presence of 0.5 nM R1881 (AID 1259243); also: nearly all actives have a fitted effect of over 50% in size
How it was run: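 Cells: MDA-kb2 (MMTV-luc). Stimulus: 0.5 nM R1881. Time: 16 hr, 37C, no CO2. Detection: ONE-Glo luminescence after 30 min at RT.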

[13] = molecular target: Estrogen receptor (Homo sapiens) (UniProt P03372); assay: qHTS assay to identify small molecule antagonists of the estrogen receptor alpha (ER-alpha) signaling pathway using the BG1 cell line in the presence of 0.1 nM 17-beta-estradiol (AID 1259244); also: nearly all actives have a fitted effect of over 50% in size; also: potency is read from the fitted curve at half-maximal effect
How it was run: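 Seeding of stripped-serum-adapted VM7Luc4E2 cells, 24 h attachment, compound transfer, then 0.1 nM final 17beta-estradiol; after 22 h incubation, ONE-Glo reagent and luminescence reading.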

[14] = qHTS assay to identify small molecule phospholipidosis (PLD) inducers (AID 1259344; active = well fitted curve in the direction sought with a large enough effect; an effect the other way counts as inactive or inconclusive)
How it was run: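 Image-based: LipidTOX Red pit count/intensity per well and per cell; HepG2, 24 h compound at 37 C, PFA fixation, Hoechst counterstain.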

[15] = qHTS assay to identify small molecule HDAC inhibitors - cell viability counter screen (AID 1259365)
How it was run: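 Following a 2hr exposure of overnight-plated wild-type HCT-116 cells to DMSO-delivered compounds, CellTiter-Glo was added and luminescence recorded after 30min at room temperature.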

[16] = qHTS assay to identify small molecule agonists of the sonic hedgehog signaling (Shh) pathway - cell viability counter screen (AID 1259366); also: nearly all actives have a fitted effect of over 50% in size; also: potency is read from the fitted curve at half-maximal effect
How it was run: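 After a 4hr attachment at 37C, NIH/3T3 cells bearing an integrated Gli1-driven luciferase reporter were dosed with compounds. Treatment lasted 24hr, with the final hour including CellTiter-Fluor for a fluorescence viability measurement.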

[17] = qHTS assay to identify small molecule antagonists of the sonic hedgehog signaling (Shh) pathway - cell viability counter screen (AID 1259367); also: nearly all actives have a fitted effect of over 55% in size; also: potency is read from the fitted curve at half-maximal effect
How it was run: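 Tox21 library chemicals were tested on a Gli1-Luc NIH/3T3 clone (2,000 cells/well) stimulated by conditioned medium; viability was quantified as fluorescence from CellTiter-Fluor reagent added at 23 hr.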

[18] = qHTS assay to identify small molecule agonists of the sonic hedgehog signaling (Shh) pathway (AID 1259368; calls by dose curve;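 also: NIH/3T3-derived 3T3Gli1-Luc cells carrying a stable Gli1-driven firefly luciferase reporter; series mostly up to about 92 µM; nearly all actives have a fitted effect of over 15% in size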)
How it was run: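 Stable NIH/3T3 Gli1-Luc reporter clone; 24 hr cpd exposure after a 4 hr settling period; luminescence endpoint.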

[19] = qHTS assay to identify small molecule HDAC inhibitors (AID 1259364); also: potency is read from the fitted curve at half-maximal effect;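 also: wild-type HCT-116 cells with endogenous class I/II HDAC activity; nearly all actives have a fitted effect of over 45% in size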
How it was run: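 After a 2 hr compound incubation (37C, 5% CO2), HCT-116 cells seeded at 1,500/well the day before received HDAC-Glo reagent; signal read as luminescence after 30 min at room temperature.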

[20] = A CellTox Green Cytotoxicity Assay to monitor cytotoxicity in HEK293 cells - 16 hour (AID 1224888); also: nearly all actives have a fitted effect of over 35% in size
How it was run: as §1

Measured: Potency

Chain of Androgen receptor (Homo sapiens) (P10275 whole entry, looked up): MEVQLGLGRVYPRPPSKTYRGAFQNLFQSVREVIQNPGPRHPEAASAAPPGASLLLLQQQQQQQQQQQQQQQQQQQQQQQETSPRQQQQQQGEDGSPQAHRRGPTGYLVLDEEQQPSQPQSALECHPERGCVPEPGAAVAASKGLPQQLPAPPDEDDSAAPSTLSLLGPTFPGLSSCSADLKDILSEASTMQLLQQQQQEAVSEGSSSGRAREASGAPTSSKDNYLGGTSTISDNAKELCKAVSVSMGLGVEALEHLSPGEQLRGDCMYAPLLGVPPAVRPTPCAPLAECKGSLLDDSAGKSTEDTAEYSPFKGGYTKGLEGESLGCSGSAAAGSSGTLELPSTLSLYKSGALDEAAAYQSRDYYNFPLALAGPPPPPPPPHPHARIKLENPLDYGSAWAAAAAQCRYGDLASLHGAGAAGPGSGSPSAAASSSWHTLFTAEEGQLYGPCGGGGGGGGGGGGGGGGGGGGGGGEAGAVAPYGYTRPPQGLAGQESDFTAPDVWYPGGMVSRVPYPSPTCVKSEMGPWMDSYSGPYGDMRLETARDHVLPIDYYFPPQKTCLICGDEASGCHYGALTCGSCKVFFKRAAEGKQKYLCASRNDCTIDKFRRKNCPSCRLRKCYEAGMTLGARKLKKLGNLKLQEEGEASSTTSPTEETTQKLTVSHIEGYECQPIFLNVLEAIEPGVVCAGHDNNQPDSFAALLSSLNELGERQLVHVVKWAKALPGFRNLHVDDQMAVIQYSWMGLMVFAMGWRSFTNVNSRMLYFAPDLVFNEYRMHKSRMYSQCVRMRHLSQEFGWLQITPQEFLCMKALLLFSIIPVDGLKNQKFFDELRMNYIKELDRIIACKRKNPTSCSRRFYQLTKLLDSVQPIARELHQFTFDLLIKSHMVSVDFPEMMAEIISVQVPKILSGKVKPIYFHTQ
Chain of Estrogen receptor (Homo sapiens) (P03372 whole entry, looked up): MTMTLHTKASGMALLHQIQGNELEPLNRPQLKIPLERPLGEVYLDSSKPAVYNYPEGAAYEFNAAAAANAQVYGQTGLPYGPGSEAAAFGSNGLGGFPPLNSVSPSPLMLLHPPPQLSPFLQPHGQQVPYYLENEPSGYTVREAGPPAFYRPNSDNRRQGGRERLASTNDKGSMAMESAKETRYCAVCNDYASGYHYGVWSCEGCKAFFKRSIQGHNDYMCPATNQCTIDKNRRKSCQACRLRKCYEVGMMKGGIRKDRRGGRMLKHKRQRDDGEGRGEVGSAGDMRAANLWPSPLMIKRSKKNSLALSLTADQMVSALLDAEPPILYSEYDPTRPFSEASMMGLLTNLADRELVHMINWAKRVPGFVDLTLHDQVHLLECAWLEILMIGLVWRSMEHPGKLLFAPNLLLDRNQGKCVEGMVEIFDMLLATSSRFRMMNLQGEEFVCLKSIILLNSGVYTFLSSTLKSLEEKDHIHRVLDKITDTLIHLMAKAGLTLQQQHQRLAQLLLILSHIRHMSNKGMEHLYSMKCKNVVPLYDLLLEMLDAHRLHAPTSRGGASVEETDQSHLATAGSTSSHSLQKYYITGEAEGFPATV

O=[N+]([O-])c1cccc(S(=O)(=O)NCCNS(=O)(=O)c2cccc([N+](=O)[O-])c2)c1
not listed: [19] | [20]
inactive: all other assays above

C[Si]1(C)O[Si](C)(C)O[Si](C)(C)O1
not listed: [9] | [13] | [14] | [20]
inactive: all other assays above

Cc1cnc(C)c(C)n1
active: [4] 51.3 µM
not listed: [8] | [12] | [13] | [14] | [20]
inactive: all other assays above

Cc1ccc(S(=O)(=O)NC2CCCCC2)cc1
not listed: [6] | [12] | [14]
inactive: all other assays above

Cc1cc(O)c(C(C)C)cc1Cl
active: [1] 38.9 µM | [3] 34.7 µM | [9] 43.6 µM
not listed: [12] | [20]
inactive: all other assays above

C[C@]12CCC(=O)C=C1C=C[C@@H]1[C@@H]2CC[C@@]2(C)[C@H]1CC[C@@]21CCC(=O)O1
active: [8] 7.56 µM
not listed: [12] | [13] | [14] | [20]
inactive: all other assays above

COc1cc2c(N3CCN(C(=O)Nc4ccc(OC(C)C)cc4)CC3)ncnc2cc1OCCCN1CCCCC1
active: [3] 26.8 µM | [6] 9.52 µM
not listed: [7] | [11] | [12] | [14] | [16] | [17]
inactive: all other assays above

CCC(Cc1ccccc1)(C(=O)c1ccc(N2CCOCC2)cc1)N(C)C (stereo not drawn)
not listed: [6] | [7] | [11] | [12] | [13] | [14] | [20]
inactive: all other assays above

O=C(Nc1ccccc1)Nc1ccccc1
active: [19] 1.54 µM
not listed: [6] | [7] | [9] | [12] | [14]
inactive: all other assays above

Cc1ccc(/C=N/n2c(-c3ccccc3)csc2=S)cc1
not listed: [12] | [13] | [19] | [20]
inactive: all other assays above

CC(=O)[C@H]1CC[C@H]2[C@@H]3C=CC4=CC(=O)CC[C@@]4(C)[C@@H]3CC[C@]12C
not listed: [6] | [12] | [20]
inactive: all other assays above

CCOC(=O)C(C)Oc1ccc(Oc2nc3ccc(Cl)cc3o2)cc1 (stereo not drawn)
active: [6] 24.5 µM | [7] 21.9 µM
not listed: [5] | [8] | [9] | [13] | [14]
inactive: all other assays above

Cc1oc(C)c(C(=O)Nc2ccccc2)c1C
active: [6] 34.7 µM | [13] 24.3 µM | [19] 27.3 µM
not listed: [7] | [12] | [14] | [18]
inactive: all other assays above

O=C(/C=C/c1ccccc1)OCCCc1ccccc1
not listed: [12] | [14] | [19] | [20]
inactive: all other assays above

CC(=N\O)/C(C)=N/O
not listed: [7] | [12] | [13] | [14]
inactive: all other assays above

CCCCC(CC)C(=O)OCCOCCOCCOCCOC(=O)C(CC)CCCC (stereo not drawn)
not listed: [6] | [12] | [14] | [18]
inactive: all other assays above

c1ccc(COCc2ccccc2)cc1
not listed: [8] | [9] | [12] | [14] | [20]
inactive: all other assays above

Cc1cc(S(=O)(=O)O)ccc1N=Nc1c(O)ccc2ccccc12
active: [10] 34.4 µM | [11] 48.6 µM | [19] 0.686 µM | [16] 27.3 µM | [17] 27.3 µM
not listed: [5] | [8] | [12] | [13] | [14] | [15]
inactive: all other assays above
